Compound activity: PubChem, several laboratories
Rows were chosen to be rich in hits. Some 22% of all compounds tested hit in one or more screens of this group.
CYP2C9 act: activators of human CYP2C9; P11712; recombinant CYP2C9, luciferin-H conversion, luminescence; stronger effect = higher value; factor 1 = untreated enzyme, 0 = blocked; activation factor at 5 µM; 96,000 tested, 1.4% active; AID 1024;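 active means activation factor of 2 or more for CYP2C9 at a 5 µM dose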;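 further: 0 = sulfaphenazole-blocked wells and 1 = vehicle-only wells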
Target sequence (P11712 whole entry, looked up): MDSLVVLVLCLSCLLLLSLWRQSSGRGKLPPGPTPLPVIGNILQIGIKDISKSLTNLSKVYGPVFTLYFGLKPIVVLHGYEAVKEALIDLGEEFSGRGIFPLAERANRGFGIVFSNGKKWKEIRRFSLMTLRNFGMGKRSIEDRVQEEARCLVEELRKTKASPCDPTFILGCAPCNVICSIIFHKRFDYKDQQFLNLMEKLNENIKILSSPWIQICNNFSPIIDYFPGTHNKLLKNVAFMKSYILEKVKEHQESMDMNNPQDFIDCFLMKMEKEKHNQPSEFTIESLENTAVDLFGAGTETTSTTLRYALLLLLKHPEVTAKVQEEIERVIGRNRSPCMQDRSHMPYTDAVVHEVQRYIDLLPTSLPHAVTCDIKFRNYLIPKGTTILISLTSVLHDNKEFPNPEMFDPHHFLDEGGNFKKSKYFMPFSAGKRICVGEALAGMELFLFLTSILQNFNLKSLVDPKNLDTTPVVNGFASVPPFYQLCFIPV
E-sel TNF inh: TNF alpha driven E-selectin expression inhibition; HUVEC TNFa-induced E-selectin immunofluorescence, high content; inhibition, % at 2 µM; 120,000 tested, 0.71% active; AID 1246;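 active means inhibition above the batch mean plus 3 SD, and confirmed as a hit on visual image review, cut at about 43% in these data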;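 further: 0% = TNF-stimulated DMSO wells and 100% = unstimulated control wells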
CYP2C9 inhib: inhibitors of human CYP2C9 | P11712 | CYP2C9 Supersomes, luciferin-H conversion, luminescence | inhibition, % at 5 µM | 96,000 tested, 20% active;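 active means blocking of liver enzyme CYP2C9 beyond about 50% at 5 µM, limit read from the data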
cytoskel mod: cytoskeleton assembly modification. HUVEC TNFa F-actin phalloidin imaging, high content. 91,000 tested, 0.18% active. inhibition, % at 2 µM;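 active means inhibition above the batch mean plus 3 SD and confirmed as a hit by visual image inspection, cut at about 30% in these data, passing the limit was not always enough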
CYP2C19 activ: increases human CYP2C19 enzyme activity | activation factor at 5 µM | recombinant CYP2C19, luciferin-H EGE luminescence; stronger effect = higher value; 0 = fully inhibited enzyme, 1 = untreated enzyme | P33261 | 96,000 tested, under 10 active;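 active means activation factor of at least 2 at 5 µM in the primary screen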;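 further: 0 = wells with 2.5 mM tranylcypromine and 1 = vehicle-only wells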
CYP2C19 inhib: human CYP2C19 inhibition. inhibition, % at 5 µM. AID 778. 96,000 tested, 21% active. CYP2C19 Supersomes, luciferin-H EGE luminescence, 30 min;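 active means CYP2C19 inhibition above a set limit at 5 µM in the primary screen, cut at about 50% in these data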;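 further: plate controls were negative control wells for no effect and 2.5 mM tranylcypromine positive control for full effect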
* = called active by the depositor; · = not tested or not shown.

SMILES	CYP2C9 act	E-sel TNF inh	CYP2C9 inhib	cytoskel mod	CYP2C19 activ	CYP2C19 inhib
Cc1ccc(N(CC(O)Cn2c3ccccc3c3ccccc32)S(C)(=O)=O)c(C)c1 (stereo not given)	0.9	-43	6	-9	0.9	8
Fc1ccccc1Cn1nnc2c(NCc3ccccn3)ncnc21	2.8*	-42	-179	·	0.7	31
Cc1cc(C)c(OCC(=O)Nc2cccc(NC(=O)c3ccco3)c2)c(Br)c1	0.3	-6	74*	·	0	96*
Cc1ccc(Cn2nnc3c(=O)n(CC(=O)NCC4CCCO4)cnc32)cc1 (stereo not given)	1	19	3	12	0.6	41
O=C(Nc1ccc(CN2CCCCC2)cc1)c1cccc(Br)c1	·	7	·	·	·	·
CC(C)SC1=NC(C)(C)C=C(/C=C/c2ccc(Cl)cc2Cl)N1	0.4	19	62*	5	0.3	69*
COc1ccc(OC)c(S(=O)(=O)N(C)CC(=O)N2CCN(c3ccccc3F)CC2)c1	0.3	23	68*	·	0.2	76*
COc1cc(OC)cc(C(=O)Nc2ncc3c(n2)CC(C)CC3=O)c1 (stereo not given)	1.1	·	-11	3	1	2
CC(=O)SC(C)CC(=O)NCc1ccccc1 (stereo not given)	0.9	5	10	3	0.6	42
CCOC(=O)C1=CN(c2cccc(F)c2)C=C(C(=O)OCC)C1c1cc(OC)c(O)c([N+](=O)[O-])c1	0.4	-4	57*	16	1.2	-16
COc1cccc(C2C(C(=O)OCc3ccccc3)=C(C)Nc3ncnn32)c1OC (stereo not given)	0.9	7	10	4	0.4	64*
O=C(O)c1ccc(CNCc2c(Cl)cccc2Cl)cc1	1.1	-14	-15	-13	1.1	-15
CC(=O)N(C)c1ccc(NC(=S)Nc2ccccc2)cc1	1.1	-23	-15	-24	0.7	34
CC(C)(Oc1ccc(Cl)cc1)C(=O)N(Cc1ccccc1)c1ccccn1	·	-7	·	·	·	·
Cc1cccc(NC(=O)Cn2nnc(-c3cccs3)n2)c1C	1	-7	3	10	0.8	24
CC(Sc1ccc(Cl)cc1)C(=O)NCc1cccnc1 (stereo not given)	0.7	-65	33	4	0.5	51*
COCCN=C1NC(=O)C(CC(=O)Nc2cccc(Cl)c2C)S1 (stereo not given)	·	6	·	·	·	·
CCCCSc1nc2c(cc1C#N)CCC2	0.5	11	49	-8	0.4	58*
C=CCNC(=O)NC(=O)COC(=O)C(C)Oc1ccc(Cl)cc1Cl (stereo not given)	·	5	·	·	·	·
COc1cc(C2C(C#N)=C(N)OC3=C2C(=O)CC(C)(C)C3)ccc1OC(=O)N1CCOCC1 (stereo not given)	0.5	-5	54*	5	0.9	12
CCOC(=O)C1CSC(CC(=O)Nc2ccc(Cl)cc2)C(=O)N1 (stereo not given)	2*	19	-102	-1	0.6	42
COc1nc(-c2ccccc2)cc(-c2ccc(OC)c(OC)c2)n1	0.2	-12	80*	4	0.2	76*
Cc1cc(C)c2c(CC(=O)N(CCC#N)Cc3cccnc3)coc2c1	1.3	-12	-25	1	0.5	51*
CCOC(=O)c1c(NC(=O)COc2ncnc3ccccc23)sc(C(C)=O)c1C	·	-11	·	·	·	·
CCC(=O)Nc1cccc(NC(=O)c2ccccc2Cl)c1	·	-17	·	·	·	·
SMILES	CYP2C9 act	E-sel TNF inh	CYP2C9 inhib	cytoskel mod	CYP2C19 activ	CYP2C19 inhib
COc1nc(N2CCCCCC2)nc(N2CCCCCC2)n1	0.5	3	51*	-16	0.5	46
Cc1ccc(C(=O)Nc2sc3c(c2C#N)CCCCC3)cc1C	·	-32	·	-19	·	·
COc1ccc(S(=O)(=O)N2CCCC(C(=O)NCc3ccncc3)C2)cc1Cl (stereo not given)	0	36	98*	-18	0	100*
O=C(COc1ccccc1)Nc1ccccc1N1CCN(c2ccc(F)cc2)CC1	0.9	6	8	4	1	-4
Cc1ccc(-n2c(C)cc(/C=C3/C(=N)N4C(c5ccccc5)=CSC4=NC3=O)c2C)cc1	·	5	·	·	·	·
N#Cc1nc(COc2ccccc2)oc1N1CCCCCC1	0.8	5	23	-11	0.9	15
O=C(Nc1nnc(C2CC2)s1)c1ccc(Cl)c(S(=O)(=O)N2CCc3ccccc3C2)c1	·	9	·	·	·	·
COCCN1C(=O)C(CC(=O)Nc2ccc(C(C)=O)cc2)SC1=Nc1ccccc1 (stereo not given)	0.3	9	72*	12	0.5	54*
COc1ccc2c(CCNC(=O)CN3C(=O)c4ccccc4C3=O)c[nH]c2c1	·	15	·	·	·	·
C=CCN1C(=O)C2C(C(=O)NC3CCCCC3)C3C=CC2(O3)C1C(=O)NC1CCCC1 (stereo not given)	1.1	12	-14	-14	1.1	-11
CC(=O)NCCc1nc2ccccc2[nH]1	·	·	·	-1	·	·
COC(=O)c1sc(N)c(C(=O)OC)c1CSc1nnnn1C	0.5	6	55*	-9	0.1	92*
CCCCCSc1nnc2c(n1)OC(c1cccn1C)N(C(C)=O)c1ccccc1-2 (stereo not given)	0.2	-4	83*	20	0.5	45
COc1ccc(N2CCN(c3oc(COc4ccccc4)nc3C#N)CC2)cc1	·	-19	·	·	·	·
Cn1nc([N+](=O)[O-])nc1Sc1nnc(-c2ccccc2)o1	0.5	9	52*	-17	0.8	19
CCOc1ccc(/C(O)=C2/C(=O)C(=O)N(CCOCCO)C2c2ccccn2)cc1 (stereo not given)	1.1	24	-10	19	1.2	-21
O=C(CSc1nc(SCC(=O)NCc2ccccc2)n(-c2ccccc2)n1)NCc1ccccc1	0.2	-3	83*	·	0.3	66*
CCOC(=O)c1c(NC(=O)CSc2nnc(C)s2)sc2c1CCC(CC)C2 (stereo not given)	·	3	·	-4	·	·
Cc1nn(-c2ccccc2)c2sc(C(=O)N(CC(=O)NC(C)(C)C)Cc3ccco3)cc12	0.4	2	56*	-35	0.8	25
O=c1[nH]nc(Sc2ncnc3sccc23)n1CCc1ccccc1	0.8	-21	25	-30	0.2	80*
CC(C)C(=O)Nc1cccc(NC(=O)c2cccc(Br)c2)c1	·	-14	·	·	·	·
O=C(CSc1nnc(-c2ccco2)o1)N1c2ccccc2CCc2ccccc21	0	0	97*	6	0.1	89*
CCN1C(=O)c2cccc3c(NS(=O)(=O)c4ccc(NC(C)=O)cc4)ccc1c23	0.1	-6	86*	-25	0	99*
COc1ccc(C)cc1NS(=O)(=O)c1cn(C)c(=O)n(C)c1=O	1.1	·	-9	5	0.6	37
COC(=O)c1ccc(-c2nc3ccc(C)cc3o2)cc1	0.9	-8	10	15	0.6	35
O=C(Nc1cccc(Cl)c1Cl)C1CC(=O)N(c2ccc(Br)cc2)C1 (stereo not given)	·	-10	·	-7	·	·
CC(C)(C)c1cnnn1-c1ccc(NC(=O)c2ccc(Br)o2)cc1	0.8	-24	17	·	0.9	13
